PubChem BioAssay (NCATS)
Several values for one entry are separate records, joined by “and”; a condition that tells them apart may be missing. Equal values may be shown once. Results filed as inconclusive are left out. Activity calls are given as the source filed them. Unless noted, calls follow the shape of the dose curve; as a rule, active = well fitted curve in the direction sought with a large enough effect; inconclusive = small, poorly fitted or top-dose-only effect, or another doubt; inactive = no such curve, though single readings can be large; an effect the other way counts as inactive or inconclusive.

Tests used:
[1] = MultiTox-Fluor Cytotoxicity Assay - LYMP1-001 - Live Cells (AID 947);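 also: 0% = DMSO only and full inhibition = tetraoctylammonium bromide control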
[2] = Cell Viability - LYMP1-002 - Assay at 16 hr (AID 948);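 also: 0% = DMSO alone and full effect = 92 µM tetraoctylammonium bromide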
Outline: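 ATP luminescence (CellTiter-Glo) was measured after 16 hr compound exposure at 37 C of 2500 lymphoblastoid LYMP1-002 cells per well. Concentration-response curves were fitted with the Hill equation to give AC50.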

[3] = Cell Viability - LYMP2-003 (AID 965);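 also: cells exposed to compounds for 24 h before reading; 0% = DMSO only and full effect = 92 µM tetraoctylammonium bromide; nearly all actives have a fitted effect of over 50% in size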
Outline: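 CellTiter-Glo luminescence quantified ATP loss after 24 h compound treatment of LYMP2-003 lymphoblastoid cells at 37 C. Titration series were fitted with the standard Hill equation to give AC50.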

[4] = Cell Viability - LYMP2-005 (AID 967);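 also: series mostly up to about 92 µM; plate controls were DMSO only for no effect and 92 µM tetraoctylammonium bromide control for full effect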
Outline: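 LYMP2-005 human lymphoblastoid cells (2500/well) were treated with compounds for 24 h at 37 C. Intracellular ATP was then measured by CellTiter-Glo luminescence after 30 min at room temperature. AC50 values came from Hill-equation fits of qHTS concentration-response data.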

[5] = Cell Viability - LYMP2-008 (AID 980); also: % is scaled to controls: 0 for no effect and ±100 for the full control effect; nearly all actives have a fitted effect of over 60% in size
Outline: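 Acute cytotoxicity is scored as concentration-dependent loss of cellular ATP in a human lymphoblastoid line after 24 hr treatment at 37 C. ATP is quantified by luciferase luminescence.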

[6] = Cell Viability - LYMP1-002 - Assay at 24 hr (AID 993); also: % is scaled to controls: 0 for no effect and ±100 for the full control effect
Outline: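 qHTS, LYMP1-002 lymphoblastoid, 24 h cpd, 37 C, CellTiter-Glo ATP luminescence; AC50 via Hill eq.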

[7] = biological target: Glucocorticoid receptor (Homo sapiens) (UniProt P04150); experiment: qHTS assay for small molecule agonists of glucocorticoid receptor signaling (AID 588532; active = well fitted curve in the direction sought with a large enough effect in the signal ratio, with a control signal flat; the % refers to the signal ratio;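 also: 100% = dexamethasone at 0.1 µM and 0% = DMSO only wells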); settings: HeLa MMTV-bla, beta-lactamase ratio, agonist, 18 h; stronger effect = higher value; percent of dexamethasone control, DMSO zero
Sequence of Glucocorticoid receptor (Homo sapiens) (P04150 whole entry, looked up): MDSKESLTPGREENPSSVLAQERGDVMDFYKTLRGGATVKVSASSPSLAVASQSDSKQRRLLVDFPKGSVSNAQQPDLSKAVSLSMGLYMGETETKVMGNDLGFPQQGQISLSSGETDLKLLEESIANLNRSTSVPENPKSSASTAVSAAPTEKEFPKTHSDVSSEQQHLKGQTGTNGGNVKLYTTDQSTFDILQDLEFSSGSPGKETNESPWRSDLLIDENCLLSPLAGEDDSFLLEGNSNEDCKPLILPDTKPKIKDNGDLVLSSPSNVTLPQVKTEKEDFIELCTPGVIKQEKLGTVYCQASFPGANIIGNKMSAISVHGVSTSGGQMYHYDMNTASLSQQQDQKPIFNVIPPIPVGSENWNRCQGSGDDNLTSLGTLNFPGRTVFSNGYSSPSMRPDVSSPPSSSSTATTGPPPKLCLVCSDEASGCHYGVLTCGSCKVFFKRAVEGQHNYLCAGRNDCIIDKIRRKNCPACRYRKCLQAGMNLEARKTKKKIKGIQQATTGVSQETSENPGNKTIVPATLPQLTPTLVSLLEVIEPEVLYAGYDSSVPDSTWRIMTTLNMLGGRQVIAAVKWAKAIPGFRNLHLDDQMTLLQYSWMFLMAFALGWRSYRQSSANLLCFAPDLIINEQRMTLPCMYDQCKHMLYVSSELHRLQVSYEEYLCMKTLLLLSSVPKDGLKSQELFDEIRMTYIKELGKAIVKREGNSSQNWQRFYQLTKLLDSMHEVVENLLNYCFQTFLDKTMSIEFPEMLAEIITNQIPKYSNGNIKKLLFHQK
Outline: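 MMTV-bla HeLa beta-lactamase reporter cells in 1% charcoal/dextran FBS medium, compounds up to 92 uM for 18 h at 37 C, CCF4 readout; normalized to 0.1 uM dexamethasone (100%), EC50 and efficacy from Hill fits.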

[8] = biological target: Peroxisome proliferator-activated receptor gamma (Homo sapiens) (UniProt P37231); experiment: qHTS assay for small molecule antagonists of peroxisome proliferator-activated receptor gamma signaling (AID 588537; active = well fitted inhibition curve with a large enough effect in the signal ratio, with a control signal flat, not every such curve was filed as active; the % refers to the signal ratio;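 also: reporter cells co-stimulated with 50 nM rosiglitazone agonist during compound treatment; % of control where 0% means no effect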)
Sequence of Peroxisome proliferator-activated receptor gamma (Homo sapiens) (P37231 whole entry, looked up): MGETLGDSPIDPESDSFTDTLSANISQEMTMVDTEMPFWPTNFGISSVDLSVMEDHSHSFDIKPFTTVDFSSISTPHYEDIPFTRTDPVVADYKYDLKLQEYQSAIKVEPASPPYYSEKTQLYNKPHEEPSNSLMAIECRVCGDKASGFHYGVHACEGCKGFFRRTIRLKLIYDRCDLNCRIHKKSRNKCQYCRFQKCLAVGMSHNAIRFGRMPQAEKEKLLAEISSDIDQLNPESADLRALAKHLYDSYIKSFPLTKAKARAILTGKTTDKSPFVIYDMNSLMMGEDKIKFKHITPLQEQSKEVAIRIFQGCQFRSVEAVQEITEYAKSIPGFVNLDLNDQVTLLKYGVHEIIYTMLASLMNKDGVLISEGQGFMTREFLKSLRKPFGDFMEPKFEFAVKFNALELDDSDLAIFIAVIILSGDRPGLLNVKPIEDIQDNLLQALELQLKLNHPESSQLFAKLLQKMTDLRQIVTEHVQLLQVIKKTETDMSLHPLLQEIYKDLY
Outline: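 Step one: plate 3000 HEK293 UAS-bla cells per well in medium with 1% stripped serum and hold 6-6.5 h at 37 C. Step two: add compound and 50 nM agonist for 16 h. Step three: CCF4 loading, fluorescence read.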

[9] = biological target: Thyroid hormone receptor beta (Homo sapiens) (UniProt P10828); experiment: qHTS assay for small molecule antagonists of thyroid hormone receptor beta signaling (AID 588547; active = well fitted inhibition curve with a large enough effect in the signal ratio, with a control signal flat, not every such curve was filed as active; the % refers to the signal ratio;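 also: cells stimulated with 0.4 nM T3 agonist during compound exposure; series mostly up to about 77 µM; % is scaled to controls: 0 for no effect and ±100 for the full control effect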); settings: TR-UAS-bla HEK293, beta-lactamase ratio, antagonist mode, 18 h
Sequence of Thyroid hormone receptor beta (Homo sapiens) (P10828 whole entry, looked up): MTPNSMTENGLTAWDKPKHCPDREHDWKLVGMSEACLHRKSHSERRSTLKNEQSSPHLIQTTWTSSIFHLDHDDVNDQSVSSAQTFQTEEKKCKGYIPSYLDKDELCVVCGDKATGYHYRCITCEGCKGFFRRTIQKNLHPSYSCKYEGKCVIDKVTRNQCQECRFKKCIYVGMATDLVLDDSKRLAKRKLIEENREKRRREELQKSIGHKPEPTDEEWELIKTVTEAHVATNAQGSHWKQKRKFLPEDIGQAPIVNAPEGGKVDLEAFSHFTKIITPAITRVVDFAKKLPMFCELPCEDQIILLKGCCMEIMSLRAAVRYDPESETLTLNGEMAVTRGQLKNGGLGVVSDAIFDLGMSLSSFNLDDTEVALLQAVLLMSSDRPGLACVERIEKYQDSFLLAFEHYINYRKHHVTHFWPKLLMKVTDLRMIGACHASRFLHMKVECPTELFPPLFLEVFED
Outline: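 TR-UAS-bla GripTite HEK293 cells in 2% charcoal/dextran FBS medium; compounds 0.59 nM to 92 uM with T3 at 0.4nM final, 18 h at 37 C. Beta-lactamase read by CCF4 fluorescence (460/530 nm); Hill fits gave IC50 and efficacy.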

[10] = qHTS assay for small molecule agonists of the antioxidant response element (ARE) signaling pathway (AID 651741; active = well fitted activation curve with a large enough effect in the signal ratio; the % refers to the signal ratio; also: potency is read from the fitted curve at half-maximal effect; as to activation: % of control where 0% means no effect)
Outline: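 HepG2 ARE-bla cells plated at 2,000 cells/well and incubated 5 h at 37 C/5% CO2 received 23 nL compound in DMSO. After 16 h at 37 C, LiveBLAzer B/G FRET substrate was applied for 2 h at room temperature and fluorescence read.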

[11] = qHTS assay for small molecule disruptors of the mitochondrial membrane potential - 1 hr assay (AID 651754; calls by dose curve; also: % is scaled to controls: 0 for no effect and ±100 for the full control effect; nearly all actives have a fitted effect of over 35% in size)
Outline: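 Steps: seed HepG2 cells and let attach overnight; pin-transfer compound or vehicle; incubate 1 hr at 37C; add Mito-MPS dye for 30 min; read two-channel fluorescence for monomer and aggregate forms.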

[12] = biological target: Estrogen receptor (Homo sapiens) (UniProt P03372); experiment: qHTS assay for small molecule antagonists of estrogen receptor alpha signaling (AID 588513; active = well fitted curve in the direction sought with a large enough effect in the signal ratio, with a control signal flat, not every such curve was filed as active; the % refers to the signal ratio; also: % is scaled to controls: 0 for no effect and ±100 for the full control effect)
Sequence of Estrogen receptor (Homo sapiens) (P03372 whole entry, looked up): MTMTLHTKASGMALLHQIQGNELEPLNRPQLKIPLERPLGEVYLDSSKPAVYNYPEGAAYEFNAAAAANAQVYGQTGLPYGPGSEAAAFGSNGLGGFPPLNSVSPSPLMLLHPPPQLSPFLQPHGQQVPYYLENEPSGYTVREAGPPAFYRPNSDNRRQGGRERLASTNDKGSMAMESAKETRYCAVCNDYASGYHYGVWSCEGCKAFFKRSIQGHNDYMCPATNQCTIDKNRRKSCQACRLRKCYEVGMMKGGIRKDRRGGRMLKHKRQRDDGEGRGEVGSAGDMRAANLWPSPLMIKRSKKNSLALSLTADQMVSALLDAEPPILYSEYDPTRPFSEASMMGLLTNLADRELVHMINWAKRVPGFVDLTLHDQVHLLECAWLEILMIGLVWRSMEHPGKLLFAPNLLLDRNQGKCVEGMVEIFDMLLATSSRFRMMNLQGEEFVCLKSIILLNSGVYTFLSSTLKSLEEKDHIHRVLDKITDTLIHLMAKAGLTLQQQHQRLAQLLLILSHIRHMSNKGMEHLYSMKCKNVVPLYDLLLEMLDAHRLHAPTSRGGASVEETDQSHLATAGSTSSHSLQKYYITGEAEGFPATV
Outline: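 Antagonist mode: inhibition of 0.5 nM 17-beta-estradiol-driven beta-lactamase reporter in HEK 293 ER-alpha-UAS-bla cells, 18 h at 37C, CCF4 readout after 2 h at RT. Normalised to estradiol and DMSO; titration fitted to Hill.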

[13] = biological target: Bile acid receptor (Homo sapiens) (UniProt Q96RI1); experiment: qHTS assay for small molecule antagonists of farnesoid X receptor signaling (AID 588526; calls by dose curve; also: % is scaled to controls: 0 for no effect and ±100 for the full control effect)
Sequence of Bile acid receptor (Homo sapiens) (Q96RI1 whole entry, looked up): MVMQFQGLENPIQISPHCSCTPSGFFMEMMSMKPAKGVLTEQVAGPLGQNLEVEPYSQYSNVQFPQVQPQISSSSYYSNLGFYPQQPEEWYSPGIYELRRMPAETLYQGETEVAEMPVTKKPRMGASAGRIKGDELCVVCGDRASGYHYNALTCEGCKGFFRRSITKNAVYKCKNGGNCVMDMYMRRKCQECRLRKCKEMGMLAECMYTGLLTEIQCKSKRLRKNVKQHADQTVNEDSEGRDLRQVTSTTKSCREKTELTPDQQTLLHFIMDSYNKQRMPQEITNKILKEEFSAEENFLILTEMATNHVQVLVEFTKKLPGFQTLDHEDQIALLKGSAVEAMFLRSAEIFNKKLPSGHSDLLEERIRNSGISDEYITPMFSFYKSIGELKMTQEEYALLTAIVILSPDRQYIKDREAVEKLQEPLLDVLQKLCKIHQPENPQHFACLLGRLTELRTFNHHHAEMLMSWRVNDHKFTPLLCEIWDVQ
Outline: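 Antagonist mode: titrated compounds tested against chenodeoxycholic acid stimulation (normalized to 50 uM CDCA and DMSO) in GeneBLAzer HEK293T cells for 16 h. Beta-lactamase read by CCF4 fluorescence; IC50 from Hill fits.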

[14] = biological target: Glucocorticoid receptor (Homo sapiens) (UniProt P04150); experiment: qHTS assay for small molecule antagonists of glucocorticoid receptor signaling (AID 588533; active = well fitted inhibition curve with a large enough effect in the signal ratio, with a control signal flat, not every such curve was filed as active; the % refers to the signal ratio)
Outline: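 Antagonist-mode qHTS: compound titrations added to GRE-bla HeLa cells, then dexamethasone 2 nM final; 18 h, 37 C. CCF4 FRET fluorescence normalized to dexamethasone and DMSO; IC50 from Hill fit.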

[15] = qHTS assay for small molecule activators of the nuclear factor-kappa B (NF-kB) signaling pathway (AID 651749; active = well fitted activation curve with a large enough effect in the signal ratio; the % refers to the signal ratio; also: series mostly up to about 77 µM; % of control where 0% means no effect); settings: NF-kB-bla ME-180 cells, beta-lactamase FRET ratio, 16 h; stronger effect = higher value
Outline: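 Incubation lasted 16 hr at 37C in 5% CO2 after 23 nL compound addition to ME-180 NF-kB-bla cells. Activation appears as beta-lactamase-mediated FRET loss.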

[16] = qHTS assay for small molecule disruptors of the mitochondrial membrane potential - 5 hr assay (AID 651755; calls by dose curve; also: % is scaled to controls: 0 for no effect and ±100 for the full control effect; nearly all actives have a fitted effect of over 40% in size)
Outline: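 HepG2 cells (2,000/well), attached overnight, exposed to compound 5 hr at 37C, then Mito-MPS dye 30 min. Fluorescence read for monomers (490/535 nm) and aggregates (540/590 nm).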

[17] = biological target: Peroxisome proliferator-activated receptor delta (Homo sapiens) (UniProt Q03181); experiment: qHTS assay for small molecule agonists of peroxisome proliferator-activated receptor delta signaling (AID 588534; calls by dose curve;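 also: 0% = DMSO basal wells and 100% = positive control agonist at 10 µM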)
Sequence of Peroxisome proliferator-activated receptor delta (Homo sapiens) (Q03181 whole entry, looked up): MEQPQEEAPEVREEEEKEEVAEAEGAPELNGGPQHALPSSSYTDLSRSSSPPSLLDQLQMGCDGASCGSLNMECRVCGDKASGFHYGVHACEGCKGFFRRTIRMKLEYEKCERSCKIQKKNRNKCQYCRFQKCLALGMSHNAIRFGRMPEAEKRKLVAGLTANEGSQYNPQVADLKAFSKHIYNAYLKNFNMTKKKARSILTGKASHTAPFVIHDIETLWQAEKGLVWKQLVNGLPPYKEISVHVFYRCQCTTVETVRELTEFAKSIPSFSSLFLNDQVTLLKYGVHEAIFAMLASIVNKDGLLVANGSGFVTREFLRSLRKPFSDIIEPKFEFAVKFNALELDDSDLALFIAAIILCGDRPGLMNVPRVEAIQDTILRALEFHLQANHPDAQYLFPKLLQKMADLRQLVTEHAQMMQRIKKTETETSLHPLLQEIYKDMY
Outline: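 Reporter cells were plated and held 5 hrs at 37 C before compounds were added. After 18 hrs at 37 C, CCF4 dye was loaded for 2 hrs at RT and fluorescence measured.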

[18] = qHTS assay for small molecule antagonists of peroxisome proliferator-activated receptor delta signaling (AID 588535; active = well fitted inhibition curve with a large enough effect in the signal ratio, with a control signal flat, not every such curve was filed as active; the % refers to the signal ratio;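 as to max response: cells co-treated with a PPAR-delta agonist as stimulator during compound exposure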); settings: HEK293T PPARd-UAS-bla, beta-lactamase FRET ratio, 18 h; 460 nm channel
Outline: (§1)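 Cells were seeded at 4000 per well in assay medium containing 2% charcoal/dextran FBS and held 5 hrs at 37 C. Compounds were then added for 18 hrs. CCF4 substrate was applied for 2 hrs at room temperature before fluorescence reading.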

[19] = biological target: Peroxisome proliferator-activated receptor delta (Homo sapiens) (UniProt Q03181); experiment: as above
Outline: as §1

[20] = qHTS assay for small molecule activators of the p53 signaling pathway (AID 651743; active = well fitted activation curve with a large enough effect in the signal ratio, not every such curve was filed as active; the % refers to the signal ratio; also: series mostly up to about 92 µM; % of control where 0% means no effect); settings: HCT-116 p53RE-bla, beta-lactamase FRET ratio, 16 h; activation: stronger effect = higher value
Outline: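 HCT-116 p53RE-bla, 4,000 cells/well; 5 h settle; cpd/DMSO 16 h, 37 C; LiveBLAzer B/G 2 h RT; fluorescence intensity.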

O=C(O)CCl
inactive: outcome [1] | outcome [2] | Potency [3] | Potency [4] | Potency [5] | Potency [6] | activation [7] 1.7% | Potency [8] | activity change % (negative = inhibition) [9] -0.364% | Potency [11]
active: Potency [10] 42.2 µM

Brc1cccc(-c2ccccc2)c1
inactive: outcome [1] | outcome [2] | Potency [3] | Potency [4] | Potency [5] | Potency [6] | Potency [12] | outcome [13] | activation [7] -4.94% | outcome [14] | activity change % (negative = inhibition) [9] 0.106% | activation [15] -1.09% | Potency [16]

CCNCC
inactive: outcome [1] | outcome [2] | Potency [5] | Potency [6] | activation [7] 0.672% | outcome [14] | outcome [17] | Potency [8] | activity change % (negative = inhibition) [9] 15.3% | Potency [10] | Potency [11] | Potency [16]
21.4%: max response [18]

O=[N+]([O-])c1cccc2c([N+](=O)[O-])cccc12
active: Potency [10] 4.73 µM
-9.5%: max response [18]
inactive: outcome [1] | Potency [3] | Potency [4] | Potency [5] | Potency [6] | activation [7] -1.31% | outcome [14] | outcome [17] | outcome [19] | activity change % (negative = inhibition) [9] -3.1% | activation [15] 0.0339% | Potency [11] | Potency [16]

c1ccc(C2CO2)cc1 (centres undefined)
inactive: outcome [1] | outcome [2] | Potency [4] | Potency [5] | Potency [6] | activation [7] 9.49% | outcome [14] | outcome [17] | Potency [8] | Potency [10] | activation [20] -1.82% | Potency [11] | Potency [16]
-22%: max response [18]

C=C(Cl)CCl
15.9%: max response [18]
inactive: Potency [3] | Potency [4] | Potency [5] | Potency [6] | Potency [12] | activation [7] -2.96% | outcome [14] | outcome [19] | activity change % (negative = inhibition) [9] 0.727% | Potency [10] | activation [20] -0.495% | activation [15] 0.174% | Potency [11] | Potency [16]

ClCCCCl
inactive: outcome [1] | outcome [2] | Potency [3] | Potency [4] | Potency [5] | Potency [6] | outcome [13] | activation [7] -8% | outcome [17] | outcome [19] | activity change % (negative = inhibition) [9] 17.8% | Potency [10] | activation [15] 0.207%
23.7%: max response [18]

CC12CC1(C)C(=O)N(c1cc(Cl)cc(Cl)c1)C2=O (centres undefined)
-1.5% and 19.3%: max response [18]
inactive: outcome [2] | Potency [3] | Potency [4] | Potency [5] | Potency [6] | activation [7] -1.15% and -3.35% | outcome [14] | outcome [17] | outcome [19] | Potency [8] | activity change % (negative = inhibition) [9] 4.26% and 9.02% | activation [15] -0.629% and -1.26%

CC(C)CC(C)N (centres undefined)
-20.2%: max response [18]
inactive: outcome [1] | outcome [2] | Potency [3] | Potency [4] | Potency [5] | Potency [6] | Potency [12] | outcome [14] | outcome [17] | outcome [19] | Potency [8] | activity change % (negative = inhibition) [9] 11.1% | activation [20] -1.88% | Potency [11]

Clc1ccc(C(Cl)(Cl)Cl)c(Cl)c1
5.85%: max response [18]
inactive: Potency [3] | Potency [4] | Potency [5] | outcome [17] | outcome [19] | Potency [8] | activity change % (negative = inhibition) [9] 16.5% | Potency [10] | activation [20] -0.0334% | activation [15] -0.477% | Potency [11] | Potency [16]

[O-][Cl+]O
inactive: outcome [1] | outcome [2] | Potency [3] | Potency [4] | Potency [5] | Potency [6] | Potency [12] | activation [7] 9.28% | Potency [10] | activation [20] 0.903% | activation [15] -0.295% | Potency [11] | Potency [16]

Cc1ccccc1[N+](=O)[O-]
inactive: outcome [1] | outcome [2] | Potency [3] | Potency [4] | Potency [5] | Potency [6] | Potency [12] | activation [7] -7.47% | outcome [14] | outcome [17] | outcome [19] | Potency [8] | activation [15] 3.11%
-51%: max response [18]

C=CC=O
40.7%: max response [18]
active: Potency [10] 47.3 µM
inactive: outcome [1] | outcome [2] | Potency [3] | Potency [4] | Potency [5] | activation [7] -2.21% | outcome [14] | outcome [19] | activity change % (negative = inhibition) [9] 2.84% | activation [20] -0.485% | activation [15] -0.542%

CCC[N+](=O)[O-]
inactive: outcome [1] | outcome [2] | Potency [3] | Potency [5] | Potency [6] | outcome [13] | outcome [17] | outcome [19] | Potency [8] | activity change % (negative = inhibition) [9] -9.22% | activation [15] -0.704% | Potency [11]
-21.5%: max response [18]

Cc1ccc(N)cc1C
inactive: outcome [1] | outcome [2] | Potency [3] | Potency [4] | Potency [6] | Potency [12] | outcome [13] | outcome [17] | activation [20] -1.62% | activation [15] 0.0731% | Potency [11] | Potency [16]
3.44%: max response [18]

COc1c(C(C)(C)C)cc([N+](=O)[O-])c(C)c1[N+](=O)[O-]
inactive: outcome [1] | outcome [2] | Potency [4] | Potency [5] | Potency [12] | activation [7] -4.08% | outcome [14] | outcome [17] | Potency [8] | activity change % (negative = inhibition) [9] 24.1% | Potency [10] | activation [20] -1.58% | activation [15] -0.667% | Potency [16]

O=C(Cl)OCc1ccccc1
inactive: outcome [1] | outcome [2] | Potency [4] | Potency [5] | Potency [6] | Potency [12] | activation [7] -1.41% | outcome [14] | Potency [10] | activation [20] -2.98% | activation [15] -0.156% | Potency [11] | Potency [16]
